# Key:
# [1] = target: T1, Muscle, skeletal receptor tyrosine-protein kinase (Homo sapiens) (UniProt O15146); conditions: at 1 µM;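 note: reported value is the mean percent inhibition of MuSK kinase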
# T1 sequence (whole entry): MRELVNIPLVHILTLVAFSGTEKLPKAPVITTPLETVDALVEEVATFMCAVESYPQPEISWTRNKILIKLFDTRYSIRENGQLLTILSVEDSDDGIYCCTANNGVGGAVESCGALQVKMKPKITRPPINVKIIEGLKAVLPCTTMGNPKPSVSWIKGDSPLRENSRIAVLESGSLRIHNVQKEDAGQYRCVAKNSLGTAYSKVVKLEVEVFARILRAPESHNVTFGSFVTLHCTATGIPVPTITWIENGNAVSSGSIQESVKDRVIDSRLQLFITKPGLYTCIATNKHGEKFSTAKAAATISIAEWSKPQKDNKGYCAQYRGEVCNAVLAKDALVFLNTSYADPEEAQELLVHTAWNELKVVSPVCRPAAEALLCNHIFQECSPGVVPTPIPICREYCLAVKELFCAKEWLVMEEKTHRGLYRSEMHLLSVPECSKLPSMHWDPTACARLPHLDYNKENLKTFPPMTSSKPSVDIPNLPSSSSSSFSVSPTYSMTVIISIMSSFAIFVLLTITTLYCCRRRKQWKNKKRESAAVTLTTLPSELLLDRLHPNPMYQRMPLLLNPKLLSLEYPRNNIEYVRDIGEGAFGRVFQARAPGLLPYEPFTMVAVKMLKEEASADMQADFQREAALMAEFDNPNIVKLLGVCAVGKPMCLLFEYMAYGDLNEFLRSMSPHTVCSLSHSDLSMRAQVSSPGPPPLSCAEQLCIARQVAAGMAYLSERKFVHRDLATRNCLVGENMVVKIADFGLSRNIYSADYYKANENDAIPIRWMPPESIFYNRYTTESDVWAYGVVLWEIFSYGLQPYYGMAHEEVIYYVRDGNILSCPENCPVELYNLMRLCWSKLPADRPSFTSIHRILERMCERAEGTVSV
# [2] = target: Platelet-derived growth factor receptor alpha (Homo sapiens) (UniProt P16234); conditions: at 0.1 µM
# Sequence of Platelet-derived growth factor receptor alpha (Homo sapiens) (P16234 whole entry): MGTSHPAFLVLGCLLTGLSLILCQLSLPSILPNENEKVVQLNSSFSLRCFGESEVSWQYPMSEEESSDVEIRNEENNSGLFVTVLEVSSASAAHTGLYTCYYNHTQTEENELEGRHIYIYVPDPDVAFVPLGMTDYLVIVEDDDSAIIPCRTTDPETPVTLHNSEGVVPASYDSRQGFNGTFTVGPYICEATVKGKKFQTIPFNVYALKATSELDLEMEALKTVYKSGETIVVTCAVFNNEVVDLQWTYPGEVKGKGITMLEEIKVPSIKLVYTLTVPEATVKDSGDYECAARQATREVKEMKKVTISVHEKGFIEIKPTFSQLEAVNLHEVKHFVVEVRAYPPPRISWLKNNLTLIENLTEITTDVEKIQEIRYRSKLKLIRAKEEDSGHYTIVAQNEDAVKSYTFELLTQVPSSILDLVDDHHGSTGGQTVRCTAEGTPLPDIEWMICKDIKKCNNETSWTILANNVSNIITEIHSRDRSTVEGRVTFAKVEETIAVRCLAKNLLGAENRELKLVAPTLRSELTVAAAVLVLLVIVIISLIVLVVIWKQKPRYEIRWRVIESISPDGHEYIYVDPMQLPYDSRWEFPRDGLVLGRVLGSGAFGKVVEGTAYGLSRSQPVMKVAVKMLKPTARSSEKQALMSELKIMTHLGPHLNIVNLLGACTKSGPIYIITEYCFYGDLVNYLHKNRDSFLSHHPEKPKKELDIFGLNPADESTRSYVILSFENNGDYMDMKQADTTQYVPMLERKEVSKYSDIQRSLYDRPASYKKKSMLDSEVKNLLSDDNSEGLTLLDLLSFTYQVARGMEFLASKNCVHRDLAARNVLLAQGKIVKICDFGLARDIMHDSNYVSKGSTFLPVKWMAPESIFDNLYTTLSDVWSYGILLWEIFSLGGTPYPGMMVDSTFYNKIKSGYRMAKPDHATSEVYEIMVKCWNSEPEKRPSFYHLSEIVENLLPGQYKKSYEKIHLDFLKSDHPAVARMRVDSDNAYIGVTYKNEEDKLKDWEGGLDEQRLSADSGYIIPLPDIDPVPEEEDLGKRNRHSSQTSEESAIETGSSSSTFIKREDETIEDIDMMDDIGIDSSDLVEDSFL
# [3] = target: Platelet-derived growth factor receptor alpha (Homo sapiens) (UniProt P16234); conditions: at 1 µM
# [4] = tested on: Platelet-derived growth factor receptor alpha (Homo sapiens), P16234 [D842V]; conditions: at 0.1 µM
# Sequence of Platelet-derived growth factor receptor alpha (Homo sapiens), P16234 [D842V] (P16234 whole entry D842V): as the sequence (P16234 whole entry) above, with D842V counted along it
# [5] = tested on: Platelet-derived growth factor receptor alpha (Homo sapiens), P16234 [D842V]; conditions: at 1 µM
# [6] = tested on: Platelet-derived growth factor receptor alpha (Homo sapiens), P16234 [T674I]; conditions: at 0.1 µM
# Sequence of Platelet-derived growth factor receptor alpha (Homo sapiens), P16234 [T674I] (P16234 whole entry T674I): as the sequence (P16234 whole entry) above, with T674I counted along it
# [7] = tested on: Platelet-derived growth factor receptor alpha (Homo sapiens), P16234 [T674I]; conditions: at 1 µM
# [8] = tested on: Platelet-derived growth factor receptor alpha (Homo sapiens), P16234 [V561D]; conditions: at 0.1 µM
# Sequence of Platelet-derived growth factor receptor alpha (Homo sapiens), P16234 [V561D] (P16234 whole entry V561D): as the sequence (P16234 whole entry) above, with V561D counted along it
# [9] = tested on: Platelet-derived growth factor receptor alpha (Homo sapiens), P16234 [V561D]; conditions: at 1 µM
# [10] = target: Platelet-derived growth factor receptor beta (Homo sapiens) (UniProt P09619); conditions: at 0.1 µM;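 note: reported value is the mean percent inhibition of the kinase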
# Sequence of Platelet-derived growth factor receptor beta (Homo sapiens) (P09619 whole entry): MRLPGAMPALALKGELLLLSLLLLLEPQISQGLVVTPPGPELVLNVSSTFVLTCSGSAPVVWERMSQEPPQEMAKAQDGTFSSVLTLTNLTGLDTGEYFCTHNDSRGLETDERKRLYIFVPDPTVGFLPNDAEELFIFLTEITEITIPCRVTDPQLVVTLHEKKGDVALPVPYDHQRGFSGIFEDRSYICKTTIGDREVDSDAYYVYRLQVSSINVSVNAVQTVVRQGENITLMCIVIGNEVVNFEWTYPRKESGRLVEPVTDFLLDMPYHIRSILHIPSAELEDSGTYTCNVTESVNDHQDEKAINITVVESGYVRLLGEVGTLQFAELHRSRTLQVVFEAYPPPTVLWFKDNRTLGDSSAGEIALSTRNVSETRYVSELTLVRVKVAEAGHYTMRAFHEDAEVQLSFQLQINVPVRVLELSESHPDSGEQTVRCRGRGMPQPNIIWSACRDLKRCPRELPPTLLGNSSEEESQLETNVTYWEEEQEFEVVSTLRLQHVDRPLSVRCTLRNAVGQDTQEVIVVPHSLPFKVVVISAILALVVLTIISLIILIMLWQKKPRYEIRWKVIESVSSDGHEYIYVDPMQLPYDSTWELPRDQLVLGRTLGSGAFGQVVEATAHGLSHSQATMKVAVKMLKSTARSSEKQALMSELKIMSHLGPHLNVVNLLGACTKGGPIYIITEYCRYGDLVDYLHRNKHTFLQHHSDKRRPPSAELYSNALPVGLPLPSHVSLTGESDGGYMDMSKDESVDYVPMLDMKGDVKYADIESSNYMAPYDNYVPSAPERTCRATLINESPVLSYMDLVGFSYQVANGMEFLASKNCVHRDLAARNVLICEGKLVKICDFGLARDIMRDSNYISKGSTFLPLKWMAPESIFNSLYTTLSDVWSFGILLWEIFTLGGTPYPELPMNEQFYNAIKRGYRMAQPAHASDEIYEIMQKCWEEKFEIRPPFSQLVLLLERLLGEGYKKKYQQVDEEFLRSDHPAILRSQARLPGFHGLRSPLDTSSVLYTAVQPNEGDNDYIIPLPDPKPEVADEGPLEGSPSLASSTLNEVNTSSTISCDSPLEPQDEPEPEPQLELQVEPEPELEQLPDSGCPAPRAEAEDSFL
Structure (SMILES),inhibition [1],inhibition [2],inhibition [3],inhibition [4],inhibition [5],inhibition [6],inhibition [7],inhibition [8],inhibition [9],inhibition [10]
CNC(=O)c1cc(-c2ccc(F)cc2)cc(-c2ccc(S(=O)(=O)N3CCCC3)cc2)c1N,0.83%,3.69%,7.98%,2.05%,1.76%,2.94%,2.93%,3.32%,2.29%,3.45%
COc1ccc(-c2nn3ncccc3c2-c2ccnc(Nc3ccc4c(c3)OCCO4)n2)cc1,-1.95%,6.34%,29.6%,0.81%,11.7%,4.01%,15.3%,6.6%,39.6%,4.03%
CCn1c(-c2nonc2N)nc2ccccc21,4.12%,6.47%,8.29%,2.53%,2.64%,2.43%,3.19%,1.19%,1.67%,2.55%
CCn1cc(-c2ccnc3[nH]ccc23)c(-c2cccc(NC(=O)Nc3ccc(OCc4ccccc4)cc3)c2)n1,-5.2%,1.29%,7.03%,1.41%,2.72%,0.5%,1.13%,-0.44%,1.14%,2.04%
CC(=O)Nc1cccc(C#Cc2cncnc2Nc2ccc(OCc3cccc(F)c3)c(Cl)c2)c1,6.82%,8.71%,15.1%,1.39%,1.82%,5.24%,1.24%,-4.05%,4.74%,3.29%
COC(=O)c1sc(-n2cnc3cc(OC)c(OC)cc32)cc1OCc1ccccc1C(F)(F)F,48.1%,26.1%,66.3%,18%,66.5%,9.67%,44.6%,22.2%,70.6%,14.9%
CCOc1ccc2c(-c3ccnc(Nc4cccc(C(F)(F)F)c4)n3)cnn2n1,1.27%,9.61%,27.3%,2.8%,10.2%,3.74%,9.48%,2.96%,15.9%,7.67%
COc1ccc(-c2oc3ncnc(N)c3c2-c2ccc(NC(=O)Nc3cc(C(F)(F)F)ccc3F)cc2)cc1,101%,38.6%,88.9%,6.4%,54.4%,18%,72.1%,26.6%,86.2%,20.2%
Fc1ccc(-c2cc(-c3c[nH]nc3-c3ccccn3)ccn2)cc1,-0.34%,5.93%,19.8%,4.02%,21.2%,5.49%,10.1%,4.91%,11.8%,3.85%
[O-][S+]1CCN(Cc2ccc(-c3ccc4ncnc(Nc5ccc(OCc6cccc(F)c6)c(Cl)c5)c4c3)o2)CC1,2.81%,7.43%,13.2%,4.45%,6.91%,4%,6.97%,3.95%,8.29%,4.69%
Cc1ccc(O)cc1Nc1ccnc2cc(-c3ccccn3)ccc12,5.77%,67.2%,89.5%,81.4%,96.2%,7.02%,6.98%,70.4%,105%,53.4%
NS(=O)(=O)c1ccc(Nc2ncc(-c3ccccc3)o2)cc1,12.4%,7.81%,34.8%,1.5%,10.2%,14.4%,65.1%,25.7%,50.5%,12%
CS(=O)(=O)CCNCc1coc(-c2ccc3ncnc(Nc4ccc(OCc5ccccc5)cc4)c3c2)c1,4.59%,7.28%,11.5%,3.71%,4.82%,3.65%,6.58%,3.61%,12.8%,3.03%
c1ccc(-c2nc3n(c2-c2ccc4c(c2)OCO4)CCC3)nc1,2.2%,3.23%,7.15%,3.87%,2.04%,2.77%,2.15%,2.48%,2.33%,3.66%
COc1cccc(-n2ncc3c(N/N=C/c4ccc(F)cc4)ncnc32)c1,9.49%,15.8%,42.1%,9.48%,45.4%,9.07%,29.6%,8.4%,37.1%,12.8%
FC(F)(F)c1cccc(-c2nn3ncccc3c2-c2ccnc(Nc3ccc4c(c3)OCCO4)n2)c1,2.21%,5.63%,15.1%,3.38%,5.8%,2.79%,3.91%,1.96%,15.8%,6.05%
COc1cccc(-c2c[nH]c3c(N/N=C/c4ccncc4)ncnc23)c1,48.8%,64%,82.8%,72.2%,94.4%,21.8%,82.2%,59.7%,93%,55%

Structure (SMILES),inhibition [1],inhibition [2],inhibition [3],inhibition [4],inhibition [5],inhibition [6],inhibition [7],inhibition [8],inhibition [9],inhibition [10]
COc1cc2c(cc1Nc1nc(Nc3ccsc3C(N)=O)c3cc[nH]c3n1)N(C(=O)CN(C)C)CCC2(C)C,62.4%,21.6%,63.2%,5.04%,20.5%,8.69%,16.9%,13.1%,46.1%,15.1%
O=C(O[C@H]1CN[C@H](C#Cc2cc3ncnc(Nc4ccc(Cc5ccccc5)cc4)c3s2)C1)N1CCOCC1,-2.65%,-1.51%,7.66%,-1%,2.55%,1.75%,3.96%,-0.15%,1.53%,2.34%
COc1ccc2[nH]c3c4[nH]c5ccc(OC)cc5c4c4c(c3c2c1)C(=O)NC4=O,11.8%,81.1%,83.5%,94.8%,96.3%,65.7%,94.3%,93.8%,96.8%,78.2%
Fc1ccc(-c2nn3ccccc3c2-c2ccncc2)cc1,3.5%,1.93%,5.44%,1.99%,5.38%,3.28%,1.29%,1.28%,5.89%,0.58%
COc1cc(Nc2nccc(Nc3ccc4c(C)n[nH]c4c3)n2)cc(OC)c1OC,72.5%,76%,91.6%,50%,90.2%,11.4%,59%,71.4%,96.5%,74.4%
CNC(=O)c1cccc(C#Cc2cncnc2Nc2ccc(OCc3cccc(F)c3)c(Cl)c2)c1,-1.15%,5.17%,17.4%,-0.74%,2.9%,1.03%,2.59%,0.66%,4.6%,4.41%
CC(C)COC(=O)c1ccc2c(c1)/C(=C/Nc1ccc(S(N)(=O)=O)cc1)C(=O)N2,51.3%,53.2%,84.3%,60.7%,93.1%,4.41%,38.9%,44.7%,88.4%,66.3%
c1cc(-c2cnn3nc(N4CCOCC4)ccc23)nc(NC2CC2)n1,9.05%,31.9%,76.8%,21.2%,75.8%,2.78%,17.5%,18.1%,72.4%,12.5%
O=C(Nc1n[nH]c2cc(-c3ccc(F)cc3)ccc12)C1CC1,4.55%,4.52%,14.6%,4.21%,12.9%,3.24%,8.33%,4.41%,13.2%,2.29%
CN(C)CCOc1ccc(-c2nc(-c3ccncc3)c(-c3ccc4c(c3)CC/C4=N\O)[nH]2)cc1,3.72%,8.1%,15.9%,0.79%,3.47%,3.47%,8.38%,2.97%,5.35%,4.84%
COc1ccc(CNC(=O)c2ccc(-c3cc(-c4nnc(C)o4)ccc3C)cc2)cc1,-7.05%,12.6%,16.5%,3.66%,3.96%,5.1%,6.47%,7.3%,4.07%,8.68%
CS(=O)(=O)CCNCc1ccc(-c2ccc3ncnc(Nc4ccc(OCc5ccccc5)c(C(F)(F)F)c4)c3c2)o1,-0.25%,6.22%,7.17%,2.98%,2.15%,3.58%,5.04%,3.38%,1.15%,1.55%
c1ccc(COc2ccc(Nc3ncnc4ccc(-c5ccco5)cc34)cc2)cc1,1.01%,3.81%,6.96%,2.63%,3.21%,2.49%,3.6%,2.39%,2.43%,-0.23%
CCCN(CCS(C)(=O)=O)Cc1ccc(-c2ccc3ncnc(Nc4ccc(OCc5cccc(F)c5)c(Cl)c4)c3c2)o1,2.34%,7.21%,16.2%,3.62%,5.72%,4.68%,4.67%,2.84%,7.4%,3.14%
Cc1cccc(Nc2ncc(-c3ccccc3)o2)c1,5.58%,7.16%,29.9%,1.63%,5.43%,7.94%,50.3%,22.5%,48.7%,7.93%
O=S(=O)(CCNCc1ccc(-c2ccc3ncnc(Nc4ccc(OCc5cccc(F)c5)c(Cl)c4)c3c2)o1)c1ccccc1,5.15%,11.9%,19%,3.35%,6.47%,7.8%,12.8%,3.09%,8.1%,5.51%
